The values that follow come from the OligoGym collection.
Note: reference of the scale not given here.

The target of the first assay is FAM154A. Description: pooled miR-30 sensor sort-seq; sequence = guide strand. As to conditions: shRNA.
The sequence TTGTTTTTTGTCATTTTAGGGA returned a sensor-assay potency score (higher = more potent) of -0.361.

Take TTATCTCGAAACTCAGTGGTGT: the sensor-assay potency score (higher = more potent) is 0.244.

With TTTTATGGGGTAATCGTCCTGG, the sensor-assay potency score (higher = more potent) was found to be 0.26.

TAGTTCTCGGTATATTCGGAGA: the sensor-assay potency score (higher = more potent) was -1.23.

For TAATCTGAAGTGCAGGTCGGCA, the sensor-assay potency score (higher = more potent) was -1.32.

TTGTAGTCATCCTTGGTGGTGG came in with a sensor-assay potency score (higher = more potent) of 0.0888.

TTGGCTTGAAGGACTCTCTGGG displayed a sensor-assay potency score (higher = more potent) of 0.798.

The sequence AAGCTTGGTACTTATCTCGAAA yielded a sensor-assay potency score (higher = more potent) of -0.971.

As for TTAGTCACATCCTCCAAGGGGA, the sensor-assay potency score (higher = more potent) turned out to be 0.0144.

In the case of TTGTCCAACAAATAATTCTCAG, the sensor-assay potency score (higher = more potent) is -0.941.

Sequence TTAATCTGAAGTGCAGGTCGGC displayed a sensor-assay potency score (higher = more potent) of -0.481.

As for TTTGTATATCCTGTGACCCAAA, the sensor-assay potency score (higher = more potent) was -1.34.

Another assay has as its target FAM162A. The assay is described as above. As to conditions: shRNA.
On to TCATCTTCCTTTTTGAAGCGAC, for which the sensor-assay potency score (higher = more potent) is -0.679.

In turn, TCACATAACCTAAAACAGCTTC registered a sensor-assay potency score (higher = more potent) of -0.389.

For the sequence TTAAAGTCTCGTGTCTTTGGGC, the sensor-assay potency score (higher = more potent) is 0.109.

ATAACCTAAAACAGCTTCCTGC registered a sensor-assay potency score (higher = more potent) of -0.549.

Sequence TAGATAGCTGATCTTCACTCGC returned a sensor-assay potency score (higher = more potent) of 0.225.

Consider TAACCATGAAGATGCATCCTAC, for which the sensor-assay potency score (higher = more potent) was -0.864.

In the case of TTCTACAGCAGAAATACGGAAA, the sensor-assay potency score (higher = more potent) is -0.939.

Sequence TTTTTGAAGCGACCTGACCATA showed a sensor-assay potency score (higher = more potent) of -1.33.

In the case of TAAAACAGCTTCCTGCTGCCAG, the sensor-assay potency score (higher = more potent) was -0.369.

As to TTAGAGATGAGGAAACATCTCT, the sensor-assay potency score (higher = more potent) was 0.0745.
